The source of these data is PubChem BioAssay (Tox21).

Inconclusive results are not listed. Activity calls are given as the source filed them. The call rests on the fitted dose curve; in most records, active means well fitted cell-killing curve with a large enough effect in the repeat runs; inconclusive means weak or mixed curves, or effect the other way; inactive means flat fitted curve, though single readings scatter.
On the % scale 0 is the no-effect control and ±100 the full control effect.

A short description of the test: qHTS RealTime-Glo MT Cell Viability Assay in HEK293 cells - 0 hour (AID 1224880). Further: top concentration of the series differs between compounds; nearly all actives have a fitted effect of over 45% in size. To be noted: RealTime-Glo luminescence; series mostly up to 76.8 µM; activity change, negative = cytotoxicity: at the top concentration. The text has this: U.S. Tox21 Program National Center for Advancing Translational Sciences [NCATS] NIH Chemical Genomics Center [NCGC] U.S. Environmental Protection Agency [EPA] National Institutes of Environmental Health Sciences [NIEHS] National Toxicology Program [NTP] U.S. Food and Drug Administration [FDA] Tox21 Assay Overview: Measure of cell viability is critical in the cell-base assay. Analysis of cell viability is necessary for the characterization of cell responses to cytotoxic drugs and environmental stress. A RealTime-Glo MT Cell Viability Assay to monitor cell viability in real time of continues cell culture during 40 hours of compound treatment was used to screen Tox21 10K library compounds in Hek293 cells. The RealTime-Glo MT Cell Viability Assay is a nonlytic, homogeneous, bioluminescent method to measure cell viability in real time using a simple, plate-based method. The assay involves adding NanoLuc luciferase and a cell-permeant prosubstrate to cells in culture. Viable cells reduce the proprietary prosubstrate to generate a substrate for NanoLuc luciferase. This substrate diffuses from cells into the surrounding culture medium, where it is rapidly used by the NanoLuc Enzyme to produce a luminescent signal. The signal correlates with the number of viable cells, making the assay well suited for cytotoxicity studies.
Tox21 Assay Protocol Summary: The mixture of Hek293 cell suspension and reagents were dispensed at 600cells/6 ul/well in 1536-well tissue culture treated black solid bottom plates using a Multidrop dispenser. After the assay plates were incubated at a 37 C/5% CO2 incubator for 5 hours, 23 nL of compounds dissolved in DMSO, positive and negative controls was transferred to the assay plate by a pintool work station. The plates were incubated at 37 C for 40 hours. The luminescence intensity were measured at 0h, 8h, 16h, 24h, 32h and 40h time points using ViewLux plate reader during compound treatment.
On the technique in general: qHTS replaces the single test concentration by a dilution series.
In the case of `CC(CO)CO`, the “activity change, negative = cytotoxicity” value is -1.44% (inactive).

In the case of `CC(=O)NC1(c2cccc(F)c2)CCN(CC[C@@]2(c3ccc(Cl)c(Cl)c3)CN(c3ccccc3)C(=O)CO2)CC1`, the “activity change, negative = cytotoxicity” value was -7.91% (inactive).

Regarding `c1ccc(C[n+]2cccc3ccccc32)cc1`, the “activity change, negative = cytotoxicity” value was 20.9% (inactive).

Consider `COC(=O)CCS`, for which the “activity change, negative = cytotoxicity” value is 0.648% (inactive).

With `CN1C(=O)c2ccccc2C1=O`, the “activity change, negative = cytotoxicity” value is -2.6% (inactive).

In the case of `NC(=O)c1ccncc1`, the “activity change, negative = cytotoxicity” value is -2.09% (inactive).

With `O=Cc1c2ccccc2c(Cl)c2ccccc12`, the “activity change, negative = cytotoxicity” value was 4.35% [at 35.3 µM] (inactive).

Consider `O=C(O)CCc1nc(-c2ccccc2)c(-c2ccccc2)o1`, for which the “activity change, negative = cytotoxicity” value is -11.3% [at 35.3 µM] (inactive).

On to `Cc1cc(C)c(N)cc1C`, for which the “activity change, negative = cytotoxicity” value is 0.588% (inactive).

Consider `O=C1CCCCCCCCCCOCCCCO1`, for which the “activity change, negative = cytotoxicity” value is 4.4% (inactive).

Regarding `OC(CCN1CCCC1)(c1ccccc1)C1CCCCC1` (stereo not given), the “activity change, negative = cytotoxicity” value is 13.7% [at 35.3 µM] (inactive).

For `O=C(/C=C/c1ccc(O)c(O)c1)O[C@@H]1C[C@@](OC(=O)/C=C/c2ccc(O)c(O)c2)(C(=O)O)C[C@@H](O)[C@@H]1O`, the “activity change, negative = cytotoxicity” value is 7.02% [at 35.3 µM] (inactive).

For `C=CC(C)(CCC=C(C)C)OC(=O)CC(C)C` (stereo not given), the “activity change, negative = cytotoxicity” value was -10.1% (inactive).

On to `CC(CN(C)C)C(C)(O)Cc1ccc(Cl)cc1` (stereo not given), for which the “activity change, negative = cytotoxicity” value is -13% [at 35.3 µM] (inactive).

Take `CN1C[C@H](C(=O)N[C@]2(C)O[C@@]3(O)[C@@H]4CCCN4C(=O)[C@H](Cc4ccccc4)N3C2=O)C[C@@H]2c3cccc4[nH]cc(c34)C[C@H]21`: the “activity change, negative = cytotoxicity” value was -7.74% [at 35.3 µM] (inactive).

With `CC1CC(OC(=O)C(O)c2ccccc2)CC(C)(C)N1C` (stereo not given), the “activity change, negative = cytotoxicity” value was 1.63% [at 35.3 µM] (inactive).

For `CC(=O)Nc1ccc(C)cc1C`, the “activity change, negative = cytotoxicity” value was -20.3% (inactive).

In the case of `Cc1ccc(C(C)(C)O)cc1`, the “activity change, negative = cytotoxicity” value was -13.5% (inactive).

Take `C=C(C)C(=O)OCCCCCCCCCCCCC`: the “activity change, negative = cytotoxicity” value was -12.2% (inactive).

Regarding `CC(C)C(O)(c1ccc(OC(F)(F)F)cc1)c1cncnc1` (stereo not given), the “activity change, negative = cytotoxicity” value is -6.55% (inactive).

In the case of `C[C@]1(Cn2ccnn2)[C@H](C(=O)O)N2C(=O)C[C@H]2S1(=O)=O`, the “activity change, negative = cytotoxicity” value is 8.06% [at 35.3 µM] (inactive).

Consider `CNC(=O)c1cnn(-c2nc(N)c3ncn([C@@H]4O[C@H](CO)[C@@H](O)[C@H]4O)c3n2)c1`, for which the “activity change, negative = cytotoxicity” value is -1.28% [at 35.3 µM] (inactive).

On to `CCCCCCCCN`, for which the “activity change, negative = cytotoxicity” value is -0.344% (inactive).

As to `O=C(OCC(O)CO)c1ccccc1Nc1ccnc2cc(Cl)ccc12` (stereo not given), the “activity change, negative = cytotoxicity” value was -17.5% [at 35.3 µM] (inactive).

Take `CN1CCCC(n2nc(Cc3ccc(Cl)cc3)c3ccccc3c2=O)CC1` (stereo not given): the “activity change, negative = cytotoxicity” value is 16.6% [at 35.3 µM] (inactive).

Take `C1COC1`: the “activity change, negative = cytotoxicity” value is 8.36% (inactive).

`O=C1NC(=O)c2cc([N+](=O)[O-])ccc21`: the “activity change, negative = cytotoxicity” value was 1.33% (inactive).

As for `CCC(OCCCOC)OC(C)=O` (stereo not given), the “activity change, negative = cytotoxicity” value was -1.55% (inactive).

In the case of `CCCC(C(=O)OCCN(CC)CC)(c1ccccc1)c1ccccc1`, the “activity change, negative = cytotoxicity” value was -1.12% [at 35.3 µM] (inactive).

On to `CCC(C)(C)OC`, for which the “activity change, negative = cytotoxicity” value is 3.45% (inactive).

Consider `CC(=O)OCC(=O)NCCCOc1cccc(CN2CCCCC2)c1`, for which the “activity change, negative = cytotoxicity” value is 5.83% [at 35.3 µM] (inactive).

As for `O=C1Cc2cc(Cl)ccc2N1`, the “activity change, negative = cytotoxicity” value was 28.1% [at 35.3 µM] (inactive).

Regarding `CCCCCCNC(=O)n1cc(F)c(=O)[nH]c1=O`, the “activity change, negative = cytotoxicity” value was 5.71% [at 35.3 µM] (inactive).

On to `O=C1c2ccccc2C(=O)C1c1ccc(Br)cc1`, for which the “activity change, negative = cytotoxicity” value is -17.7% [at 35.3 µM] (inactive).

Consider `C=C1CCC2CC1C2(C)C` (stereo not given), for which the “activity change, negative = cytotoxicity” value is -2.49% (inactive).

As for `N#CCCN(CCO)CCO`, the “activity change, negative = cytotoxicity” value was -2.31% (inactive).

As to `Cc1cc2c(OCC(CNC(C)(C)C)OC(=O)c3ccccc3)cccc2[nH]1` (stereo not given), the “activity change, negative = cytotoxicity” value was 10.5% [at 35.3 µM] (inactive).

With `N#CCc1ccc(Cl)cc1Cl`, the “activity change, negative = cytotoxicity” value is -1.76% (inactive).

`Cc1cccc(N(C)C(=S)Oc2ccc3c(c2)CCC3)c1`: the “activity change, negative = cytotoxicity” value was 0.152% [at 35.3 µM] (inactive).

For the compound `C[C@@H](O)[C@H]1C(=O)N2C(C(=O)O)=C([C@H]3CCCO3)S[C@H]12`, the “activity change, negative = cytotoxicity” value is 10.9% [at 35.3 µM] (inactive).
